Results filed as inconclusive are left out. A call without a number means that no potency is given here. Calls of active or inactive are those of the source. Calls come from the whole dose curve; as a rule, active = well fitted inhibition curve with a large enough effect in the polarisation, with a control signal flat (not every such curve was filed as active); inconclusive = small, poorly fitted or top-dose-only effect, or effect the other way, or a change in a side signal; inactive = no such curve, though single readings can be large or run the other way; the % refers to the polarisation.
assay: Confirmation of Inhibitors Targeting the Menin-MLL Interaction in MLL Related Leukemias: Competition With Texas Red Labeled MLL-derived Mutant Peptide; conditions: fluorescence polarization, Texas Red MLL peptide displacement; series mostly up to 94.6 µM
Summary of the method: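 FP competition using menin at 200 nM with Texas Red-labeled mutant MLL peptide (50 nM) plus fluorescein MLL-w.t. peptide (25 nM) in 50 mM Tris-HCl pH 7.5, 50 mM NaCl, 1 mM DTT, 0.05% BSA; compound added, 1 hr ambient; polarization read per label.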
Potency is the fitted concentration of half-maximal effect.

Structure (SMILES) | Potency
N=C1c2ccccc2CN1c1ccc(N2CCOCC2)c(S(=O)(=O)Nc2ccc(Cl)cc2)c1 | 141 µM (active)
COc1ccc(N(CC(=O)NC2CC3CCC2C3)S(=O)(=O)c2ccc(C)cc2)cc1OC (stereo not drawn) | inactive
Cn1c(=O)n(C)c2cc3[nH]cnc3cc21 | inactive
COc1cc(OC)c2ccc(=O)oc2c1C(CCN1CCOCC1)c1ccc(N(C)C)cc1 (stereo not drawn) | inactive
O=C(Cn1c(=O)c2c3c(sc2n(Cc2ccccc2)c1=O)CCCC3)NCCO | inactive
O=C(CC(=O)c1ccccc1)Nc1cc(C(F)(F)F)ccc1Cl | inactive
COc1ccc(CC(=O)Nc2ccc(-c3nnc(-c4ccccc4)o3)cc2)cc1 | inactive
CCOC(=O)N1CCN(CCC(=O)c2ccc(Br)cc2)CC1 | inactive
CCCC(=O)Nc1cccc(NC(=O)c2ccc([N+](=O)[O-])cc2Cl)c1 | inactive
CC(CC(=O)Nc1nc2ccccc2[nH]1)n1ccnc1 (stereo not drawn) | inactive
Cc1ccc(C#CC(C)(O)C(C)(C)C)cn1 (stereo not drawn) | inactive
Cc1cc2c(c(=O)n1Cc1ccccc1)C1O[C@](c3ccsc3)(Cc3cc(C#N)ccc31)O2 | inactive
Cc1cc(N/N=C/c2ccc(O)cc2)c2cccc(C)c2n1 | 71 µM (active)
Cc1sc2ncnc(NC3CCN(Cc4ccccc4)CC3)c2c1C | 28.2 µM (active)
CCCc1nc2c(=O)[nH]c3ccccc3c2o1 | inactive
O=C(NC1CCN(c2ncccn2)CC1)c1c(F)cccc1F | inactive
CCc1cc2c(N3CCN(C(=O)c4ccco4)CC3)ncnc2s1 | 35.5 µM (active)

Structure (SMILES) | Potency
CC(c1cc2ccccc2s1)N(O)C(N)=O (stereo not drawn) | inactive
CCCCCC1CCC(C(=O)NCCN2CCOCC2)CC1 (stereo not drawn) | inactive
Cc1cc(C)c2c(=O)cc(C(=O)NCc3ccccc3)oc2c1 | inactive
CN(C)/C=C(/C(=O)c1ccc(Cl)cc1)S(=O)(=O)c1ccc(Cl)cc1 | inactive
C[N+]1(CCNC(=O)/C=N/O)CCCCC1 | inactive
COc1ccc(NC(=O)NC2(C(=O)N3CCOCC3)CCCCC2)cc1 | inactive
CCn1cnc2c1c(=O)n(CC(=O)O)c(=O)n2Cc1ccccc1 | inactive
O=C(C1CCCN(Cc2cccc(Cl)c2)C1)N1CCCCC1 (stereo not drawn) | inactive
NC(=NCCCCCCN=C(N)/N=C(\N)Nc1ccc(Cl)cc1)/N=C(\N)Nc1ccc(Cl)cc1 | 70.8 µM (active)
CN1C[C@@H]2C[C@H]1CN2c1cc2c(cc1F)c(=O)c(C(=O)O)cn2C1CC1 | inactive
Cc1c(F)cccc1NS(=O)(=O)c1ccc2c(c1)c(C)cc(=O)n2C | inactive
O=[N+]([O-])CC(c1ccccc1)P(=O)(c1ccccc1)c1ccccc1 (stereo not drawn) | inactive
COCCNC(=O)C(OC(=O)c1nsc(Cl)c1Cl)C(C)C (stereo not drawn) | inactive
CN(C)CCc1c[nH]c2ccc(CC3COC(=O)N3)cc12 (stereo not drawn) | inactive
O=C(Nc1nnc(-c2ccccc2SCc2ccccc2)s1)Nc1ccccc1F | 22.4 µM (active)
O=C(CSc1nnc(-c2c[nH]c3ccccc23)o1)c1ccc(-c2ccccc2)cc1 | 35.5 µM (active)

Source: PubChem BioAssay AID2782 (National Center for Advancing Translational Sciences (NCATS), 2010)
